From paper PMC5540273 (PLoS ONE, 2017)

How the values were obtained:
Conditions in all cases: concentration: 1 μM, replicates: in singlicate; n = 1
IRAK4 = system: IRAK4
ITK = system: ITK
[1] = system: JAK1(JH1domain-catalytic)
[2] = system: JAK1(JH2domain-pseudokinase)
[3] = system: JAK2(JH1domain-catalytic)
[4] = system: JAK3(JH1domain-catalytic)
JNK1 = system: T1, JNK1
T1 construct: gene MAPK8

JNK2 = system: T2, JNK2
T2 construct: gene MAPK9

JNK3 = system: T3, JNK3
T3 construct: gene MAPK10

KIT-autoinhibited = system: KIT-autoinhibited
KIT = system: KIT
LATS1 = system: LATS1
LATS2 = system: LATS2
LCK = system: LCK
LIMK1 = system: LIMK1
LIMK2 = system: LIMK2
LKB1 = system: T4, LKB1
T4 construct: gene STK11

LOK = system: T5, LOK
T5 construct: gene STK10

LRRK2 = system: LRRK2
LTK = system: LTK
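Also: KINOMEscan kinase panel screen.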

| Structure (SMILES) | %Inh (IRAK4) [%] | %Inh (ITK) [%] | %Inh [1] [%] | %Inh [2] [%] | %Inh [3] [%] | %Inh [4] [%] | %Inh (JNK1) [%] | %Inh (JNK2) [%] | %Inh (JNK3) [%] | %Inh (KIT-autoinhibited) [%] | %Inh (KIT) [%] | %Inh (LATS1) [%] | %Inh (LATS2) [%] | %Inh (LCK) [%] | %Inh (LIMK1) [%] | %Inh (LIMK2) [%] | %Inh (LKB1) [%] | %Inh (LOK) [%] | %Inh (LRRK2) [%] | %Inh (LTK) [%] |
| --- | --- | --- | --- | --- | --- | --- | --- | --- | --- | --- | --- | --- | --- | --- | --- | --- | --- | --- | --- | --- |
| O=c1cc(N2CCOCC2)nc2n(Cc3cccc(Cl)c3Cl)ccn12 [GSK2286295] | 0 | 4 | 17 | 0 | 0 | 0 | 1 | 30 | 15 | 0 | 32 | 0 | 13 | 9 | 0 | 0 | 0 | 0 | 31 | 0 |
| O=C(Nc1ccc2c(c1)OCO2)NC1CCN(c2ccnc(Nc3ccc(F)cc3)n2)C1 (stereo not drawn) [GSK1379724] | 21 | 8 | 18 | 0 | 13 | 0 | 33 | 23 | 24 | 0 | 54 | 0 | 0 | 12 | 41 | 0 | 0 | 0 | 28 | 0 |
| Cc1ccc(NC(=O)Nc2cccc(Cl)c2)cc1-c1ccc(C(=O)Nc2ccncc2)cc1 [GSK1398468] | 13 | 16 | 16 | 6 | 1 | 0 | 15 | 14 | 0 | 0 | 99.6 | 0 | 0 | 25 | 0 | 12 | 0 | 0 | 0 | 7 |
| Cc1ccc(NC(=O)Nc2cc(C(C)(C)C)nn2-c2ccccc2)cc1 [GSK1014915] | 23 | 12 | 0 | 0 | 13 | 0 | 45 | 39 | 10 | 0 | 98.6 | 31 | 0 | 24 | 5 | 0 | 0 | 60 | 0 | 67 |
| COc1ccc(C2=C(Nc3cccc(C(=O)O)c3)C(=O)NC2=O)cc1 [SB-390765] | 0 | 0 | 0 | 18 | 12 | 0 | 41 | 32 | 33 | 14 | 6 | 26 | 20 | 10 | 100 | 0 | 11 | 28 | 0 | 11 |
| COc1cccc(NC(=O)NC2CCN(c3ccnc(Nc4ccc(F)cc4)n3)C2)c1 (stereo not drawn) [GSK1379721] | 12 | 0 | 7 | 0 | 20 | 0 | 0 | 4 | 0 | 0 | 63 | 0 | 0 | 1 | 0 | 5 | 25 | 0 | 0 | 0 |
| Fc1cc(Cl)ccc1Nc1ccnc2cc(I)ccc12 [GW551191] | 14 | 13 | 0 | 0 | 1 | 0 | 18 | 29 | 10 | 0 | 49 | 0 | 0 | 24 | 0 | 0 | 0 | 0 | 37 | 13 |
| Cl.NC(=O)c1cccc(Nc2nccc(Nc3ccc(Oc4cccc(Cl)c4)c(Cl)c3)n2)c1 [GW659008] | 0 | 0 | 15 | 0 | 84 | 0 | 22 | 20 | 10 | 0 | 46 | 0 | 0 | 68 | 43 | 4 | 0 | 15 | 11 | 0 |
| Cc1cccc(-c2nc(Nc3cccc(C(N)=O)c3)c3ccccc3n2)n1 [GW876019] | 4 | 8 | 0 | 78 | 12 | 15 | 0 | 0 | 0 | 10 | 0 | 8 | 0 | 20 | 0 | 9 | 0 | 21 | 73 | 40 |
| NC(=O)c1nnc2ccccc2c1N | 33 | 64 | 4 | 37 | 58 | 65 | 27 | 17 | 13 | 19 | 10 | 0 | 0 | 0 | 0 | 5 | 0 | 10 | 75 | 0 |
| Cc1csc(-c2nc(Nc3ccncc3)c3ccccc3n2)n1 [GW869640] | 0 | 11 | 0 | 74 | 53 | 9 | 54 | 16 | 15 | 24 | 12 | 19 | 20 | 2 | 15 | 2 | 43 | 40 | 31 | 18 |
| Cc1c(O)cccc1Nc1ccnc2ccc(C(F)(F)F)cc12.Cl [GW466413] | 0 | 0 | 0 | 0 | 6 | 0 | 21 | 4 | 0 | 0 | 17 | 0 | 0 | 73 | 0 | 0 | 0 | 0 | 58 | 28 |
| CCCc1ccc(S(=O)(=O)NC2CCN(c3ccnc(Nc4ccc(F)cc4)n3)C2)cc1 (stereo not drawn) [GSK1379715] | 16 | 6 | 18 | 0 | 52 | 0 | 24 | 21 | 9 | 0 | 12 | 0 | 0 | 0 | 14 | 0 | 0 | 0 | 19 | 4 |
| COc1ccccc1-c1ccc2c(NC(=O)C3CC3)n[nH]c2n1 [SB-711239] | 7 | 0 | 25 | 0 | 0 | 13 | 0 | 9 | 0 | 0 | 0 | 28 | 8 | 10 | 0 | 5 | 6 | 0 | 0 | 4 |
| COc1cccc(-c2cc(-c3c[nH]nc3-c3ccccn3)ccn2)c1 [GW680338] | 0 | 2 | 7 | 0 | 0 | 0 | 42 | 40 | 50 | 0 | 9 | 64 | 0 | 10 | 0 | 15 | 1 | 10 | 6 | 0 |
| CC(=O)Nc1nc2cnc(Nc3cc(NC(=O)c4cccc(CCC#N)c4)ccc3C)nc2s1 | 15 | 3 | 3 | 9 | 22 | 0 | 0 | 0 | 0 | 11 | 99.7 | 21 | 29 | 27 | 0 | 0 | 0 | 0 | 0 | 0 |
| O=C(Nc1ccccc1)Nc1cccc(Oc2ccc3nccn3n2)c1 | 0 | 2 | 16 | 5 | 7 | 0 | 0 | 0 | 0 | 39 | 100 | 0 | 30 | 33 | 0 | 0 | 24 | 18 | 0 | 0 |
| Cc1ccc(-c2cc(-c3c[nH]nc3-c3ccccn3)ccn2)cc1 [GW684088] | 0 | 0 | 12 | 1 | 0 | 0 | 29 | 36 | 53 | 2 | 23 | 0 | 6 | 7 | 0 | 17 | 12 | 0 | 0 | 0 |
| O=C(Nc1n[nH]c2cc(-c3cccc(F)c3F)ccc12)C1CC1 [SB-733894] | 0 | 0 | 0 | 67 | 27 | 18 | 32 | 0 | 1 | 6 | 18 | 0 | 22 | 0 | 0 | 0 | 0 | 0 | 0 | 0 |
| COc1ccc(Nc2nccc(NCCNC(=O)Nc3ccccc3F)n2)cc1 [GSK1379901] | 20 | 9 | 15 | 0 | 25 | 0 | 56 | 15 | 11 | 0 | 57 | 44 | 0 | 20 | 4 | 3 | 0 | 0 | 0 | 0 |
| Cc1ccccc1-n1cnc2c(N)ncnc21 [SKF-97510] | 0 | 1 | 5 | 0 | 0 | 0 | 0 | 0 | 0 | 0 | 0 | 0 | 3 | 100 | 16 | 15 | 0 | 0 | 0 | 0 |
